Measurements reported in PubChem BioAssay.
Results filed as inconclusive are left out. Active and inactive are the calls of the source.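 Rule for the calls, unless noted: active = normalized viability below 100% at a tested concentration; inactive = the rest.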

What was measured:
[1] = growth inhibition of DIPG glioma cells, dose response, cell-based, SU-DIPG-XVII, MIPE5.0, CellTiter-Glo, qHTS (AID 1347060; cut-off not given, nearly all actives have AC50 up to about 26 µM;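 note: cells exposed to compound for 48 hours before viability readout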); conditions: SU-DIPG-XVII viability, CellTiter-Glo ATP luminescence
[2] = growth inhibition of DIPG glioma cells, dose response, cell-based, SU-DIPG-XIII, MIPE5.0, CellTiter-Glo, qHTS (AID 1347064; cut-off not given, nearly all actives have AC50 up to about 23 µM;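 note: cells exposed to compound for 48 hours before the viability read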); conditions: SU-DIPG-XIII viability, CellTiter-Glo ATP luminescence
[3] = viability loss in pontine glioma line – cell-based, SU-DIPG-XXV, MIPE5.0, CellTiter-Glo, qHTS, dose response (AID 1347065; cut-off not given, nearly all actives have AC50 up to about 26 µM;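 note: cells exposed to compound for 48 hours before ATP readout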); conditions: CellTiter-Glo ATP luminescence
[4] = JHH-DIPG-1 glioma cell viability, MIPE5.0 library, CellTiter-Glo luminescence, qHTS (AID 1347067; cut-off not given, nearly all actives have AC50 up to about 26 µM;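 note: cells exposed to compound for 48 hours before readout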); conditions: JHH-DIPG-1 glioma viability, CellTiter-Glo ATP luminescence
[5] = SU-DIPG-XXV glioma cell viability, MIPE5.0 library, qHTS (AID 1347068; cut-off not given, nearly all actives have IC50 up to about 30 µM;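 for IC50: cells exposed to compound for 48 hours before viability readout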)
[6] = sensitizers of A549 cells to miR-34 induction, primary screen, imaging, A549 dox-inducible miR-34, nuclei and caspase counts (AID 1347080;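 active = compounds whose cell count with miR-34 switched on is under 0.7 times the count with it off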); conditions: A549 miR-34 inducible, Hoechst nuclei count, 48 h
[7] = survival rescue of mitochondrial mutant cells in low glucose, primary screen, MELAS cybrids, Rieske KO mouse fibroblasts, CellTiter-Glo (AID 1508586;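 active = mean z-score across replicates of 1.96 or higher in either the MELAS or the Rieske mutant cell line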;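 note: z relative to plate mean and SD of compound and empty wells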)
[8] = ovarian cancer cell viability with rucaparib, profiling panel, oncology-focused library, rucaparib conditional (AID 1508598); conditions: patient-derived ovarian cancer cells, CellTiter-Glo viability, 144 h, stronger effect = lower value
[9] = stronger effect = lower value, cell number ratio, induced over uninduced
[10] = measured here: relative caspase fold change +Dox/-Dox
[11] = measured here: total cells with miR-34 induction, stronger effect = lower value
[12] = measured here: total cells without miR-34 induction
[13] = MELAS cybrid survival, CellTiter-Glo 48 h, stronger effect = higher value
[14] = Rieske KO mouse fibroblast survival, CellTiter-Glo 72 h

CCOC(=O)CCNc1cc(N2CCc3ccccc3CC2)nc(-c2ccccn2)n1
AC50 [1]: 2950 nM (active)
AC50 [2]: 3320 nM (active)
AC50 [3]: 14800 nM (active)
AC50 [4]: 5250 nM (active)
IC50 [5]: 8330 nM (active)
fold change [6, 9]: 0.698 (active)
fold change [6, 10]: 1.37
cell count [6, 11]: 3830
cell count [6, 12]: 5480
z-score [7, 13]: -0.444 (inactive)
z-score [7, 14]: -0.225

COc1ccc(S(=O)(=O)N(CCO)c2ccccc2CN(C)C/C=C/c2ccc(Cl)cc2)cc1
AC50 [1]: 18600 nM (active)
AC50 [2]: 7420 nM (active)
AC50 [3]: 16600 nM (active)
AC50 [4]: 10500 nM (active)
IC50 [5]: 18600 nM (active)

C#CC[C@H](c1nc2cc(Cl)ccc2c(=O)n1Nc1ccccc1)N(CCCN)C(=O)c1cccc(Cl)c1F
AC50 [1]: 417 nM (active)
AC50 [2]: 4680 nM (active)
AC50 [3]: 372 nM (active)
AC50 [4]: 742 nM (active)
IC50 [5]: 417 nM (active)
viability ([8]; at 0.000305 µM, OCI-C5x cells, with rucaparib 10 µM, 100% = cells with rucaparib alone): 125% (inactive)
viability ([8]; at 0.000305 µM, OCI-C5x cells, without rucaparib): 105% (inactive)
viability ([8]; at 0.000305 µM, OCI-P5x cells, with rucaparib 20 µM, 100% = cells with rucaparib alone): 109% (inactive)
viability ([8]; at 0.000305 µM, OCI-P5x cells, without rucaparib): 94.3% (active)
viability ([8]; at 0.00122 µM, OCI-C5x cells, with rucaparib 10 µM, 100% = cells with rucaparib alone): 130% (inactive)
viability ([8]; at 0.00122 µM, OCI-C5x cells, without rucaparib): 102% (inactive)
viability ([8]; at 0.00122 µM, OCI-P5x cells, with rucaparib 20 µM, 100% = cells with rucaparib alone): 109% (inactive)
viability ([8]; at 0.00122 µM, OCI-P5x cells, without rucaparib): 97.9% (active)
viability ([8]; at 0.00488 µM, OCI-C5x cells, with rucaparib 10 µM, 100% = cells with rucaparib alone): 115% (inactive)
viability ([8]; at 0.00488 µM, OCI-C5x cells, without rucaparib): 109% (inactive)
viability ([8]; at 0.00488 µM, OCI-P5x cells, with rucaparib 20 µM, 100% = cells with rucaparib alone): 107% (inactive)
viability ([8]; at 0.00488 µM, OCI-P5x cells, without rucaparib): 92.1% (active)
viability ([8]; at 0.0195 µM, OCI-C5x cells, with rucaparib 10 µM, 100% = cells with rucaparib alone): 125% (inactive)
viability ([8]; at 0.0195 µM, OCI-C5x cells, without rucaparib): 112% (inactive)
viability ([8]; at 0.0195 µM, OCI-P5x cells, with rucaparib 20 µM, 100% = cells with rucaparib alone): 96.2% (active)
viability ([8]; at 0.0195 µM, OCI-P5x cells, without rucaparib): 90.6% (active)
viability ([8]; at 0.0781 µM, OCI-C5x cells, with rucaparib 10 µM, 100% = cells with rucaparib alone): 67.5% (active)
viability ([8]; at 0.0781 µM, OCI-C5x cells, without rucaparib): 57.4% (active)
viability ([8]; at 0.0781 µM, OCI-P5x cells, with rucaparib 20 µM, 100% = cells with rucaparib alone): 91.9% (active)
viability ([8]; at 0.0781 µM, OCI-P5x cells, without rucaparib): 49.8% (active)
viability ([8]; at 0.313 µM, OCI-C5x cells, with rucaparib 10 µM, 100% = cells with rucaparib alone): 57% (active)
viability ([8]; at 0.313 µM, OCI-C5x cells, without rucaparib): 55% (active)
viability ([8]; at 0.313 µM, OCI-P5x cells, with rucaparib 20 µM, 100% = cells with rucaparib alone): 59.6% (active)
viability ([8]; at 0.313 µM, OCI-P5x cells, without rucaparib): 17.5% (active)
viability ([8]; at 1.25 µM, OCI-C5x cells, with rucaparib 10 µM, 100% = cells with rucaparib alone): 56.2% (active)
viability ([8]; at 1.25 µM, OCI-C5x cells, without rucaparib): 46.9% (active)
viability ([8]; at 1.25 µM, OCI-P5x cells, with rucaparib 20 µM, 100% = cells with rucaparib alone): 54.9% (active)
viability ([8]; at 1.25 µM, OCI-P5x cells, without rucaparib): 15.7% (active)
viability ([8]; at 5 µM, OCI-C5x cells, with rucaparib 10 µM, 100% = cells with rucaparib alone): 1.31% (active)
viability ([8]; at 5 µM, OCI-C5x cells, without rucaparib): 3.55% (active)
viability ([8]; at 5 µM, OCI-P5x cells, with rucaparib 20 µM, 100% = cells with rucaparib alone): 0.597% (active)
viability ([8]; at 5 µM, OCI-P5x cells, without rucaparib): 1.54% (active)

C=CC(=O)Nc1cccc(Nc2nc(Nc3ccc(OCCOC)cc3)ncc2F)c1
AC50 [1]: 2350 nM (active)
AC50 [2]: 1660 nM (active)
AC50 [3]: 2090 nM (active)
AC50 [4]: 3720 nM (active)
IC50 [5]: 3320 nM (active)
fold change [6, 9]: 0.943 (inactive)
fold change [6, 10]: 0.349
cell count [6, 11]: 1800
cell count [6, 12]: 1910
z-score [7, 13]: 2.91 (active)
z-score [7, 14]: -0.365

CN(C)c1ccc(-c2nc3ncc(Cl)c(N4CCN(CC(=O)Nc5nccs5)CC4)c3[nH]2)cc1
AC50 [1]: 2290 nM (active)
AC50 [2]: 7230 nM (active)
AC50 [3]: 3230 nM (active)
AC50 [4]: 2290 nM (active)
outcome [5]: inactive
fold change [6, 9]: 1.06 (inactive)
fold change [6, 10]: 0.825
cell count [6, 11]: 2120
cell count [6, 12]: 2000
z-score [7, 13]: 2.54 (active)
z-score [7, 14]: -0.697

COc1cc(N2CCC(N)CC2)ccc1Nc1ncc(Cl)c(-c2c[nH]c3ccccc23)n1
AC50 [1]: 525 nM (active)
AC50 [2]: 263 nM (active)
AC50 [3]: 209 nM (active)
AC50 [4]: 525 nM (active)
IC50 [5]: 742 nM (active)
fold change [6, 9]: 0.915 (inactive)
fold change [6, 10]: 0.405
cell count [6, 11]: 1920
cell count [6, 12]: 2100
z-score [7, 13]: 0.226 (inactive)
z-score [7, 14]: -0.504
